Test results from PubChem BioAssay (NCATS).
Inconclusive results are not listed. Active and inactive are the calls of the source. Calls follow the shape of the dose curve; as a rule, active = well fitted cell-killing curve with a large enough effect; inconclusive = small, poorly fitted or top-dose-only effect; inactive = no such curve, though single readings can be large or run the other way.

Experiment: qHTS of pediatric cancer cell lines to identify multiple opportunities for drug repurposing: Primary screen for Rh30 cells (AID 1347107); also: nearly all actives have a fitted effect of over 75% in size
Settings: Rh30 rhabdomyosarcoma viability, CellTiter-Glo luminescence, 48 h; series mostly up to 46 µM; activity change, negative = cytotoxic: at the top concentration
How it was run: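 Cells (500-1,000/well) rested 5 h, then received compounds for 48 h; metabolically active cells were measured by CellTiter-Glo luminescence. Final concentrations spanned up to 46 µM (MIPE, 11-point) or 0.59 nM-46 µM (NPC, 8-point) in primary screens, 11-point in follow-ups.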
% is scaled to controls: 0 for no effect and ±100 for the full control effect.

| SMILES | activity change, negative = cytotoxic |
| --- | --- |
| C[C@]12CC[C@H]3[C@@H](CCC4=CC(=O)CC[C@@]43C)[C@H]1CC[C@H]2O | 4.8% (inactive) |
| C#C[C@]1(O)C=C[C@@H]2[C@@H]3CCC4=CC(=O)CC[C@@H]4[C@H]3CC[C@@]21CC | 18% (inactive) |
| CC(C)NCC(O)c1ccc([N+](=O)[O-])cc1 (stereo unspecified) | -5.44% (inactive) |
| O=C(NCC1CCOCC1)c1cnc(Nc2ccc(Cl)cc2Cl)nc1C(F)(F)F | 2.85% (inactive) |
| ClC1=C(Cl)[C@]2(Cl)[C@@H]3[C@@H]4C[C@@H]([C@H]5O[C@@H]45)[C@@H]3[C@@]1(Cl)C2(Cl)Cl | 15.5% [at 92.7 µM] (inactive) |
| CCOC(=O)Nc1ccc(NCc2ccc(F)cc2)cc1N | -0.27% (inactive) |
| CCOP(=O)(OCC)C(C)NC(=O)N(CCCl)N=O (stereo unspecified) | 26.4% (inactive) |
| O=C(O)COc1ccccc1 | 23.7% (inactive) |
| CSCC[C@@H](NC(=O)[C@@H](Cc1ccccc1)NC(=O)CNC(=O)CNC(=O)[C@@H](N)Cc1ccc(O)cc1)C(=O)O | 33.8% (inactive) |
| O=[N+]([O-])/N=C1\NCCN1Cc1ccc(Cl)nc1 | 3.59% (inactive) |
| c1cc2c(cc1[C@H]1OC[C@H]3[C@H]1CO[C@H]3c1ccc3c(c1)OCO3)OCO2 | 5.24% (inactive) |
| CN[C@@H]1Cc2cccc3[nH]c(=O)n(c23)C1 | -3.37% (inactive) |
| O=S(=O)(O)C(F)(F)C(F)(F)C(F)(F)C(F)(F)C(F)(F)C(F)(F)C(F)(F)C(F)(F)F | 21.6% [at 92.7 µM] (inactive) |
| CN1CCN(c2ccc([N+](=O)[O-])c3no[n+]([O-])c23)CC1 | -5.27% (inactive) |
| O=C(Oc1ccc([N+](=O)[O-])cc1)N1CCC(C(O)(c2ccc3c(c2)OCO3)c2ccc3c(c2)OCO3)CC1 | 20.4% (inactive) |
| C[C@]12CCC(=O)C(O)=C1CC[C@@H]1[C@H]3CCC(=O)[C@@]3(C)CC[C@@H]12 | 7.86% (inactive) |
